Here are results for seven compounds from PubChem BioAssay (NCI).

Among the test systems are DU-145 prostate; K-562 leukemia; MALME-3M melanoma; MDA-MB-231 breast; RXF 393 renal; SF-268 CNS; SF-295 CNS; SF-539 CNS; UACC-257 melanoma; M14 melanoma; HCT-15 colon; HT29 colon; SNB-75 CNS; SNB-19 CNS; U251 CNS; PC-3 prostate; SK-MEL-5 melanoma; UACC-62 melanoma; LOX IMVI melanoma; SK-MEL-28 melanoma.
Holding throughout (assay): NCI-60 one-dose screen, 48 h (100 = growth as untreated, 0 = no growth, -100 = all killed)
Common to all, as to conditions: 10 µM unless noted

Compounds without any hit were thinned out: in the full panel of roughly 83,000, 20% have a hit.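 Compound tested at a single concentration for 48 hours in 96-well plates; a percent growth value below 10 was scored as active.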 A number with no mark means an inactive call. Activity calls are given as the source filed them.

For `O=S(=O)(Nc1cc(Br)c(O)c2ccccc12)c1ccc(F)cc1`, the growth in the assay on DU-145 prostate was 81.2%; in the assay on K-562 leukemia, 28.7%; in the assay on MALME-3M melanoma, 62.2%; in the assay on MDA-MB-231 breast, 10.7%; in the assay on RXF 393 renal, 102%; with SF-268 CNS, 79.4%. The growth was 95% in the assay on SF-295 CNS; 85.1% in the assay on SF-539 CNS; 63.4% in the assay on UACC-257 melanoma; 96.7% in the assay on M14 melanoma; 86.8% in the assay with HCT-15 colon; 113% with HT29 colon. The growth is 100% in the assay with SNB-75 CNS; 108% in the assay on SNB-19 CNS; 35.4% in the assay with U251 CNS; 32% in the assay with PC-3 prostate; 48.9% with SK-MEL-5 melanoma; 54.2% in the assay on UACC-62 melanoma. In addition, the growth in the assay on LOX IMVI melanoma was 0.868% (active); in the assay with SK-MEL-28 melanoma it was 81.1%.

`Cc1ccc(CNc2ccc(Cl)cc2NCc2ccc(C)c(O)c2)cc1O`: the growth in the assay with DU-145 prostate was 23.4%; with K-562 leukemia, 12.3%; in the assay with MALME-3M melanoma, -3.38% (active); with MDA-MB-231 breast it was -52.2% (active); in the assay on RXF 393 renal, 21.2%; in the assay with SF-268 CNS, 28.3%. The growth in the assay with SF-295 CNS was 74.2%; in the assay with SF-539 CNS, 25.8%; in the assay with UACC-257 melanoma it was 46.2%; in the assay on M14 melanoma it was 25.3%; in the assay with HCT-15 colon it was 7.28% (active); in the assay on HT29 colon, 49.1%. Further, the growth was 41.1% with SNB-75 CNS; 29.5% in the assay on SNB-19 CNS; 21.9% in the assay on U251 CNS; 7.21% (active) in the assay on PC-3 prostate; 32.7% in the assay on SK-MEL-5 melanoma; 38.6% in the assay on UACC-62 melanoma. The growth was 2.86% (active) with LOX IMVI melanoma and 31.9% in the assay with SK-MEL-28 melanoma.

For `O=C1/C(=C/c2ccc(Cl)cc2)COc2ccc(O)c(O)c21`, the growth is 21.4% in the assay on DU-145 prostate; 13.1% in the assay on K-562 leukemia; 7.38% (active) in the assay with MALME-3M melanoma; -17.8% (active) with MDA-MB-231 breast; 9.7% (active) in the assay with RXF 393 renal; -0.809% (active) with SF-268 CNS. Also, the growth was 77.1% in the assay on SF-295 CNS; -76% (active) in the assay on SF-539 CNS; 10.1% in the assay on UACC-257 melanoma; 30.9% in the assay with M14 melanoma; -1.01% (active) in the assay on HCT-15 colon; 15.5% with HT29 colon. Besides, the growth was 18.2% with SNB-75 CNS; 24.9% with SNB-19 CNS; -57% (active) in the assay on U251 CNS; -6% (active) in the assay with PC-3 prostate; 56% in the assay on SK-MEL-5 melanoma; 4.2% (active) in the assay with UACC-62 melanoma. For the same compound, the growth was -84.8% (active) in the assay on LOX IMVI melanoma and 60.2% in the assay with SK-MEL-28 melanoma.

As for `O=C(c1cc2ccccc2o1)c1nn(-c2ccccc2)/c(=N/N=Cc2cn(-c3ccccc3)nc2-c2cc3ccccc3oc2=O)s1`, the growth with DU-145 prostate was 103%; in the assay with K-562 leukemia, 78.2%; in the assay with MALME-3M melanoma it was 98.9%; in the assay on MDA-MB-231 breast it was 86.2%; in the assay with RXF 393 renal it was 107%; with SF-268 CNS it was 96.8%. Moreover, the growth is 104% with SF-295 CNS; 98.4% with SF-539 CNS; 103% with UACC-257 melanoma; 97.8% in the assay on M14 melanoma; 87.8% in the assay on HCT-15 colon; 107% with HT29 colon. For the same compound, the growth is 97.2% in the assay with SNB-75 CNS; 101% in the assay with SNB-19 CNS; 83.1% in the assay with U251 CNS; 93% in the assay on PC-3 prostate; 102% with SK-MEL-5 melanoma; 97.2% in the assay on UACC-62 melanoma. The growth in the assay with LOX IMVI melanoma was 95.6%; in the assay on SK-MEL-28 melanoma, 114%.

Consider `N#Cc1nn(-c2cc(=O)[nH]c3ccc(Cl)cc23)c(N)c1C#N`, for which the growth is 118% in the assay on DU-145 prostate; -43.9% (active) with K-562 leukemia; 91.9% with MALME-3M melanoma; 108% in the assay with MDA-MB-231 breast; 107% in the assay on RXF 393 renal; 113% with SF-268 CNS. The growth in the assay on SF-295 CNS was 97.6%; in the assay with SF-539 CNS, 96%; in the assay with UACC-257 melanoma, 87%; in the assay with M14 melanoma, 93.7%; with HCT-15 colon, 108%; with HT29 colon, 101%. Moreover, the growth with SNB-75 CNS was 113%; in the assay on SNB-19 CNS, 98.8%; in the assay on U251 CNS, 103%; with PC-3 prostate it was -87.3% (active); in the assay with SK-MEL-5 melanoma it was 102%; in the assay on UACC-62 melanoma, 81.9%. Further, the growth with LOX IMVI melanoma is 96.6%; in the assay with SK-MEL-28 melanoma it was 104%.

As for `COc1cc(-c2cc(-c3cccs3)c(C#N)c(N3CCOCC3)n2)cc(OC)c1OC`, the growth in the assay on DU-145 prostate is 98.7%; in the assay with K-562 leukemia, 10.9%; with MALME-3M melanoma, 116%; in the assay on MDA-MB-231 breast, 65.4%; in the assay on RXF 393 renal, 40.6%; with SF-268 CNS, 113%. Besides, the growth with SF-295 CNS is 62%; in the assay with SF-539 CNS, 58.9%; in the assay with UACC-257 melanoma it was 20.7%; in the assay with M14 melanoma, 44.6%; in the assay with HCT-15 colon, 25.2%; in the assay with HT29 colon it was 22.2%. The growth with SNB-75 CNS was 69.2%; in the assay with SNB-19 CNS it was 95.2%; with U251 CNS, 52.9%; in the assay with PC-3 prostate, 67%; in the assay on SK-MEL-5 melanoma, 45.7%; in the assay with UACC-62 melanoma it was 63.6%. In addition, the growth in the assay with LOX IMVI melanoma was 81.5%; with SK-MEL-28 melanoma, 91.4%.

`O=C1/C(=C\c2cn(-c3ccccc3)nc2-c2ccc(-c3cccs3)cc2)CCc2ccccc21`: the growth was 85.8% in the assay on DU-145 prostate; 17.6% with K-562 leukemia; 65.4% in the assay with MALME-3M melanoma; 67.5% with MDA-MB-231 breast; 58.1% in the assay with RXF 393 renal; 70.5% in the assay on SF-268 CNS. Further, the growth is 54.8% in the assay with SF-295 CNS; 72% with SF-539 CNS; 83.3% in the assay on UACC-257 melanoma; 39.1% in the assay with M14 melanoma; 37.8% with HCT-15 colon; 29.5% with HT29 colon. The growth was 45.8% in the assay with SNB-75 CNS; 61% with SNB-19 CNS; 66.2% in the assay on U251 CNS; 78.1% in the assay on PC-3 prostate; 66% in the assay on SK-MEL-5 melanoma; 47.7% in the assay with UACC-62 melanoma. Also, the growth was 56.9% with LOX IMVI melanoma and 68.8% in the assay with SK-MEL-28 melanoma.
